Our source for the composite z-score, z-score and composite Z-score values is PubChem BioAssay.

Activity calls are given as the source filed them.

For assay [1], the system named is Human papillomavirus type 1a protein E7 (residues 44-93). As to the kind of experiment: small molecules binding HPV E7 44-93 – biochemical, small-molecule microarray, residues 44-93, 635 nm fluorescence, primary screen (AID 1108).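 Note: E7 fragment applied at 1 µg/mL in TBST for 1 h at 4 C; score combines spot fluorescence with its signal to noise ratio.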 Conditions: fluorescence 635 nm, higher = more signal.
The nature of assay [2]: hepatitis C replication reporter changes, two-sided – Huh7 cells, luciferase reporter, HCV replication inhibitor project, primary screen (AID 1109).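 Note: huh7 hepatoma cells harbouring a luciferase neomycin HCV replicon reporter; luciferase luminescence as measure of HCV replicon replication; test concentration not given here.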 The following applies: Huh7 HCV replicon luciferase reporter, 48 h; higher = more signal. Background: A reporter such as luciferase makes a cellular process visible.
Assay [3] addresses Left-right determination factor 2 (Homo sapiens) (UniProt O00292). The assay is described as follows: small molecules binding LEFTY2 protein – biochemical, small-molecule microarray, 635 nm fluorescence scan, primary screen (AID 1110). Conditions: higher = more signal.
The target in assay [4] is Calmodulin-1 (Homo sapiens) (UniProt P0DP23). As to the kind of experiment: small molecules binding calmodulin-1 with EGTA – biochemical, small-molecule microarray, Cy5-labelled CALM1, profiling panel (AID 1111).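 Note: labelled calmodulin applied in Tris saline Tween buffer holding calcium plus EGTA and DTT.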 The following applies: Cy5-CALM1 binding fluorescence, higher = more signal.
Assay [5] shares this target. The assay is described as follows: small molecules binding Ca-loaded calmodulin-1 – biochemical, small-molecule microarray, Cy5-labelled CALM1, plus calcium, artefact control for SMM control-protein annotation, profiling panel (AID 1112).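 Note: score merges spot fluorescence with signal to noise from triplicate slides.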 The following applies: Cy5-CALM1 binding fluorescence, higher = more signal.
Assay [6] in a line: probe aWnt5a binding to arrayed compounds – biochemical, biotinylated probe, 635/667 nm fluorescence, primary screen (AID 1113).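 Note: score merges 667 nm fluorescence intensity with signal-to-noise per printed feature.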 Conditions: small-molecule microarray, higher = more signal.
Assay [7] is described as follows: probe aShh binding to arrayed compounds – biochemical, biotinylated probe, 635/667 nm fluorescence, primary screen (AID 1114).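 Note: probe is biotin-labelled aShh protein from a stem cell growth factor screen; measures binding of labelled protein to compounds printed on the slide; score merges feature fluorescence at 667 nm with signal-to-noise.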 Conditions: small-molecule microarray, higher = more signal.
A short description of assay [8]: probe aNog binding to arrayed compounds – biochemical, biotinylated probe, 635/667 nm fluorescence, primary screen (AID 1115).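 Note: probe is biotinylated aNog protein used at 0.15 µg/mL for 1 h at 4 C; z-score combines 667 nm fluorescence of each spot with its signal to noise.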 The following applies: small-molecule microarray, higher = more signal.
The target in assay [9] is Torsin-1A-interacting protein 1 (Homo sapiens) (UniProt Q5JTV8). As to the kind of experiment: compound microarray binding of lysate hLAP1 – cell lysate, small-molecule microarray, COS7 lysate, 635/667 nm fluorescence, primary screen (AID 1116). The following applies: 635 nm fluorescence, higher = more signal.
The target in assay [10] is Alpha-bungarotoxin (Bungarus multicinctus) (UniProt P60615). The assay is described as follows: compounds binding labelled alpha-BTX control protein – biochemical, small-molecule microarray, Alexa647 label, 635/667 nm fluorescence, artefact control for SMM control protein annotation, profiling panel (AID 1117). Conditions: alpha-BTX-A647 binding fluorescence, higher = more signal.

Assay [11] concerns the target Albumin (Bos taurus) (UniProt P02769). The assay is described as follows: compounds binding labelled BSA control protein – biochemical, small-molecule microarray, Alexa647 label, 635/667 nm fluorescence, artefact control for SMM control protein annotation, profiling panel (AID 1118).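 Note: score merges 667 nm emission intensity and signal-to-noise per printed compound spot.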 The following applies: BSA-A647 binding, fluorescence 635 nm, higher = more signal.
Assay [12] is described as follows: probe aXIP binding to arrayed compounds – biochemical, NeuroSMM set, 635/667 nm fluorescence, primary screen (AID 1119).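 Note: probe is the protein aXip251-270 applied at 1 µg/mL to compound-printed slides; binding of probe to printed compounds measured as 667 nm fluorescence plus signal to noise.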 Conditions: small-molecule microarray, higher = more signal, called active from +8 up or from −8 down.
Assay [13] can be described thus: probe aNOTCH3 binding on compound microarray – biochemical, small-molecule microarray, 635/667 nm fluorescence, primary screen (AID 1120).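 Note: probe is a biotin-tagged antibody raised against NOTCH3 rather than NOTCH3 protein; score merges spot fluorescence near 667 nm with spot signal to noise.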 The following applies: higher = more signal.
Assay [14] in a line: probe aNOTCH2 binding on compound microarray – biochemical, small-molecule microarray, 635/667 nm fluorescence, primary screen (AID 1121).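 Note: score merges feature fluorescence read at 667 nm with its signal to noise.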 Conditions: higher = more signal.
In assay [15] the target is Carbonic anhydrase 2 (Homo sapiens) (UniProt P00918). The assay is described as follows: compounds binding carbonic anhydrase 2 – biochemical, small-molecule microarray, Alexa647-labelled CAII, profiling panel (AID 1122). Conditions: CAII-A647 binding fluorescence, higher = more signal.
Assay [16] in a line: COS7 lysate on small-molecule microarray, probe aHis, 635 nm (AID 1123).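 Note: z-score combines 667nm fluorescence intensity with signal-to-noise per printed compound spot.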 The following applies: COS7 cell lysate, fluorescence, higher = more signal.
The nature of assay [17]: probe aLAP1 signal on lysate-treated microarray – cell lysate, small-molecule microarray, COS7 lysate, primary screen (AID 1124).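 Note: lysate comes from COS7 cells expressing LAP1 and is applied at 0.3 µg/mL; score merges spot fluorescence near 667 nm with signal-to-noise over triplicate slides.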 Conditions: probe aLAP1, fluorescence, higher = more signal.
Assay [18] deals with Sam68 (KHDRBS1). As to the kind of experiment: compounds binding KHDRBS1 protein – biochemical, small-molecule microarray, 635 nm fluorescence, primary screen (AID 1125).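 Note: score merges 667 nm channel intensity with signal to noise over triplicate slides.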 The following applies: higher = more signal.
For assay [19], the system named is Chordin-like protein 2 (CHRDL2). The assay is described as follows: compounds binding chordin-like 2 – biochemical, small-molecule microarray, 635 nm fluorescence, primary screen (AID 1126).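 Note: printed compound slides probed with Chrdl2 protein at 4 µg/mL for 1 h at 4 C; score merges 667 nm emission intensity with signal to noise over three replicate slides.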 The following applies: fluorescence 635 nm, higher = more signal.
Assay [20] deals with Concanavalin-A (Canavalia ensiformis) (UniProt P02866). As to the kind of experiment: compounds binding concanavalin A lectin – biochemical, small-molecule microarray, Alexa647 label, 635 nm, artefact control for SMM control protein annotation, primary screen (AID 1127).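 Note: z combines 667 nm emission intensity with signal-to-noise across three replicate slides.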 Conditions: ConA-A647 binding fluorescence, higher = more signal.
Sequence of Concanavalin-A (Canavalia ensiformis) (P02866 whole entry, looked up): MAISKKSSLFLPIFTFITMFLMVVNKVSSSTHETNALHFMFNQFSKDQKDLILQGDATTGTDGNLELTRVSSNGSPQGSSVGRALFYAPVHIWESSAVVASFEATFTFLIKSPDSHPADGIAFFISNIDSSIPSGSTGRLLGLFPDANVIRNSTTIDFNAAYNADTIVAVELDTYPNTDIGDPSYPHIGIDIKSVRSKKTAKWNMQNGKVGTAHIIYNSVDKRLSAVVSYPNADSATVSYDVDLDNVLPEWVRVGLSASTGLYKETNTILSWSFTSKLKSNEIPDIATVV

Sequence of Alpha-bungarotoxin (Bungarus multicinctus) (P60615 whole entry, looked up): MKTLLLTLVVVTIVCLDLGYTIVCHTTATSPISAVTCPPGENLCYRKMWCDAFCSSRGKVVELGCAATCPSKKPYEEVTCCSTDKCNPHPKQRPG
Sequence of Torsin-1A-interacting protein 1 (Homo sapiens) (Q5JTV8 whole entry, looked up): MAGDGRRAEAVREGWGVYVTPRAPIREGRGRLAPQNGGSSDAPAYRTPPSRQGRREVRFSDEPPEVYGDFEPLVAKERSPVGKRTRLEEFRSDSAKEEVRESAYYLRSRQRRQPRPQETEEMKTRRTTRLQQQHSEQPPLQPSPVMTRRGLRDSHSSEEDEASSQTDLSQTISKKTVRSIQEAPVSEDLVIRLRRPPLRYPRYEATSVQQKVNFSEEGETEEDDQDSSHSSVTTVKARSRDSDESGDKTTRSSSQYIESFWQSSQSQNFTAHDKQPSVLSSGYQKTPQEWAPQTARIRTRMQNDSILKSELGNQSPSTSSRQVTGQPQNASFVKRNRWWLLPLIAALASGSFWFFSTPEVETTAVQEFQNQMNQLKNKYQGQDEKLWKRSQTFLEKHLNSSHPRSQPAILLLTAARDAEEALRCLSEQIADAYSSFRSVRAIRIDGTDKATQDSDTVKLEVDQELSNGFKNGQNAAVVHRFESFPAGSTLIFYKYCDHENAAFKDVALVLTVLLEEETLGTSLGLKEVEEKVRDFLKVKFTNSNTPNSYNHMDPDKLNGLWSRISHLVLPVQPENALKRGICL
Sequence of Albumin (Bos taurus) (P02769 whole entry, looked up): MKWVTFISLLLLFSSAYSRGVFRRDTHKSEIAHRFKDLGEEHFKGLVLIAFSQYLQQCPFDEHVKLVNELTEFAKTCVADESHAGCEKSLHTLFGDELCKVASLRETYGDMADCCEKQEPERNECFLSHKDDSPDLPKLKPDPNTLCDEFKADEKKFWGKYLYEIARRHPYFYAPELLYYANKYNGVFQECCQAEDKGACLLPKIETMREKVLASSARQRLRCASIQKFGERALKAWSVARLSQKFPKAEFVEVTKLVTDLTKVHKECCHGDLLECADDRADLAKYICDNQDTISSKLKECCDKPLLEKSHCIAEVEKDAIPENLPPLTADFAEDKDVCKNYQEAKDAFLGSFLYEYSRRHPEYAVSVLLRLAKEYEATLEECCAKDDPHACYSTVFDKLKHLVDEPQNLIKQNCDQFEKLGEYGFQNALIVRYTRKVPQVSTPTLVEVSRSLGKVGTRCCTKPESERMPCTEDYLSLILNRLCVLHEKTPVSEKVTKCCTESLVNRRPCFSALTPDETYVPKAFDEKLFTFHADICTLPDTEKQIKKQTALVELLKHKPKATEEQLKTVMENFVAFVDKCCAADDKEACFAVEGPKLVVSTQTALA
Sequence of Left-right determination factor 2 (Homo sapiens) (O00292 whole entry, looked up): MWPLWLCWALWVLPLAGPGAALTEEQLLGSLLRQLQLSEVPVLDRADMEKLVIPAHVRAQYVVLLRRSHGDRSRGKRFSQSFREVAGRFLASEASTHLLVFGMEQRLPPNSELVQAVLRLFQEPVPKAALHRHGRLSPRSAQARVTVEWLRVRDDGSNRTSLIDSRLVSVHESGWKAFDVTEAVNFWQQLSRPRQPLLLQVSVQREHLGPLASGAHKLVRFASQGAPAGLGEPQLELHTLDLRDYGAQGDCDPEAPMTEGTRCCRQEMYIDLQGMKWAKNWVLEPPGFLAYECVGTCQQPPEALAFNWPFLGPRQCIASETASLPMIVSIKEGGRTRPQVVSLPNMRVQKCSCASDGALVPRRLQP

For the compound `Cc1ccc(N2C(=O)c3ccccc3[C@@H](C(=O)NCC(F)(F)F)[C@@H]2c2ccc(CO)cc2)nc1`, the composite z-score in assay [1] is -2.16; in [3], -3.15; in assay [4], -1.65; in assay [5], -0.526; in assay [6] it was -0.226; in assay [7], -0.0626. Also, the composite z-score in [8] was -0.3; in assay [9] it was 0.153; in assay [10] it was -1.81; in assay [11], -0.0791; in assay [13], -0.185; in [14] it was -0.0674. For the same compound, the composite z-score in assay [15] is 0.844; in assay [16], -0.786; in [17] it was -0.415; in [18], -1.85; in assay [19] it was -2.4; in [20], -1.9. Also, in assay [2], the z-score was determined as 0.643. Also, in [12], the composite Z-score is 0.352 (inactive).

For the compound `C=CC[C@]1(C(=O)NCC(O)CO)N=C(c2ccc(OCCCO)cc2)O[C@H]1c1ccccc1` (stereo not given in full), the composite z-score in assay [1] is -0.72; in assay [3], -0.418; in assay [4], 1.66; in assay [5], 1.12; in [6] it was -0.0286; in assay [7], 0.108. The composite z-score is 0.402 in assay [8]; 3.97 in assay [9]; 1.29 in assay [10]; 0.704 in assay [11]; -0.0391 in [13]; -0.0877 in assay [14]. Besides, the composite z-score in [15] was 0.793; in assay [16], 3.04; in assay [17] it was 1.3; in [18] it was -0.126; in [19], -1.43; in [20], -0.49. Also, in [2], the z-score was -0.294. Further, in [12], the composite Z-score is 1.59 (inactive).

`CCCNC(=O)[C@@]1(Sc2ccc(C)cc2)CC(=O)N(Cc2ccccc2Cl)[C@@H]1c1ccc(CO)cc1`: the composite z-score in assay [1] is 0.658; in assay [3], 0.546; in [4] it was 0.857; in [5], 1.03; in [6] it was -0.0478; in assay [7] it was 0.0407. Besides, the composite z-score in assay [8] is 0.0021; in [9] it was 0.574; in assay [10], 2.05; in assay [11] it was 0.694; in assay [13], 0.308; in assay [14], -0.0906. Besides, the composite z-score in assay [15] is 0.572; in [16], 1.67; in assay [17] it was 1.2; in assay [18], 1.31; in assay [19], 0.725; in assay [20], 1.12. The compound further displayed a z-score in assay [2] of -2.42. Further, in [12], the composite Z-score is 0.165 (inactive).

With `CO[C@H]1COC(=O)CC=C[C@H](C)[C@@H](OC)COC(=O)[C@H](Cc2ccccc2)NC(=O)CC=C[C@@H]1C`, the composite z-score was -1.64 in assay [1]; 1.12 in assay [3]; -1.67 in [4]; -3.12 in assay [5]; -0.144 in assay [6]; -0.11 in assay [7]. Besides, the composite z-score in assay [8] was -0.537; in [9], -0.272; in [10], -1.24; in [11], -2.12; in assay [13], -0.132; in [14], -0.0743. In addition, the composite z-score in [15] is -0.961; in [16], -0.566; in assay [17] it was -0.287; in assay [18] it was -0.777; in [19], 1.46; in assay [20] it was -2.53. In assay [2], this compound yielded a z-score of -0.74. In addition, the composite Z-score in assay [12] is 0.699 (inactive).

Turning to `C=CCN(C(=O)C1N(c2ccc(CCO)cc2)C(=O)C2C(C(=O)O)C3C=CC21O3)C(C)(C)C` (stereo not given), the composite z-score is -0.266 in assay [1]; -2.38 in assay [3]; -0.428 in assay [4]; 0.966 in [5]; -0.287 in [6]; -0.27 in assay [7]. Also, the composite z-score in assay [8] was -0.219; in assay [9], 1.71; in assay [10], -2.69; in assay [11] it was -1.21; in assay [13], -0.549; in assay [14], -0.171. For the same compound, the composite z-score in assay [15] was 0.971; in assay [16] it was 1.42; in [17], -0.262; in [18], -1.24; in assay [19], -4.23; in [20], -3.08. In [2], the z-score was determined as 0.333. The composite Z-score in [12] was -0.12 (inactive).

Regarding `COc1cccc([C@H]2N[C@H](C(=O)O)CC[C@@H]2C)c1`, the composite z-score in assay [1] is 0.0991; in assay [3], 0.0589; in [4] it was 0.0938; in assay [5] it was 0.334; in [6], -0.131; in assay [7], -0.458. For the same compound, the composite z-score in [8] is -0.339; in [9] it was 0.0026; in assay [10], 0.396; in assay [11], -0.207; in assay [13], -0.15; in assay [14] it was -0.129. For the same compound, the composite z-score in assay [15] is 0.0689; in assay [16], -0.146; in assay [17], -0.283; in [18], 0.0672; in assay [19], 0.135; in assay [20] it was 0.334. In addition, the z-score in assay [2] stood at 0.53. Further, in [12], the composite Z-score was -0.269 (inactive).

Take `COCCOC(=O)N1C(=O)[C@@]2(c3cc(C#CCCO)ccc31)[C@H](c1ccc(OCCO)cc1)N1[C@H](c3ccccc3)[C@H](c3ccccc3)OC(=O)[C@H]1[C@@H]2C(=O)NC[C@H](O)c1ccccc1`: the composite z-score is 1.39 in [1]; 0.795 in assay [3]; 0.969 in assay [4]; 0.003 in assay [5]; -0.001 in assay [6]; -0.0904 in assay [7]. For the same compound, the composite z-score in assay [8] was -0.213; in [9] it was 1.29; in assay [10] it was 1.05; in assay [11], -0.525; in [13], 0.272; in assay [14] it was -0.146. For the same compound, the composite z-score in [15] amounted to 0.484; in [16], 1.78; in assay [17], 0.54; in [18], 1.29; in assay [19] it was 0.716; in assay [20] it was 1.05. The compound also displayed a z-score in assay [2] of -1.13. The composite Z-score in [12] is 0.463 (inactive).

As to `CO[C@H]1COC(=O)[C@@H](OCc2ccccc2)C=C[C@H](C)[C@@H](OC)COC(=O)[C@H](OCc2ccccc2)C=C[C@@H]1C`, the composite z-score in assay [1] was -1.23; in [3], 0.348; in assay [4], -2.13; in [5], -1.26; in assay [6], -0.147; in assay [7], -0.138. Besides, the composite z-score in [8] is -0.397; in assay [9] it was -0.144; in assay [10] it was -0.155; in [11] it was -0.695; in assay [13], -0.0682; in assay [14], -0.179. The composite z-score was -0.516 in assay [15]; -0.838 in assay [16]; -0.885 in assay [17]; -0.693 in assay [18]; -0.51 in assay [19]; -0.218 in assay [20]. In assay [2], this compound registered a z-score of 0.512. The composite Z-score in [12] was -0.738 (inactive).
